Test results from PubChem BioAssay (EPA / NIEHS).
Results filed as inconclusive are left out. The source holds several records for some structures; these can differ, active in one and inactive in another. Active and inactive are the calls of the source. The calls were made as follows, unless noted: active = hit-call score of the fitted dose curve at least 0.9, where 1 is the maximum; inactive = score below 0.9.

Tests used:
[1] = ACEA_ER_80hr: ACEA Biosciences xCELLigence Real-Time Cell Analysis on Estrogen Receptor Agonism for Proliferation (AID 2282667; active = hit-call score of the fitted dose curve at least 0.9, where 1 is the maximum); conditions: T47D proliferation, impedance (xCELLigence), 80 h
Outline: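 Cell-growth kinetics were measured by impedance in T47D cells treated continuously with compound (top 100 uM final, 1:4 steps, 8 points). Activity at 80 h was scored as signal gain over the DMSO baseline.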

[2] = ATG_CRE_CIS: Attagene CIS-FACTORIAL HepG2 Assay for human cAMP Responsive Element (CRE) binding protein 3 (AID 2282926); conditions: HepG2 CRE cis-reporter, Attagene multiplexed mRNA; actives raise or lower the signal
Outline: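 Cells carrying cis-regulated reporter constructs respond through their own endogenous factors. After 24 h treatment, RNA is reverse-transcribed, amplified, labelled and sized by capillary electrophoresis; up- and down-regulation are both scored against vehicle.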

[3] = molecular target: CCAAT/enhancer-binding protein beta (Homo sapiens) (UniProt P17676); assay: ATG_C_EBP_CIS: Attagene CIS-FACTORIAL HepG2 Assay for human CCAAT/Enhancer Binding Protein (C/EBP) beta (AID 2282927); conditions: HepG2 Attagene cis-factorial transcription factor reporter; actives raise or lower the signal
Chain of CCAAT/enhancer-binding protein beta (Homo sapiens) (P17676 whole entry, looked up): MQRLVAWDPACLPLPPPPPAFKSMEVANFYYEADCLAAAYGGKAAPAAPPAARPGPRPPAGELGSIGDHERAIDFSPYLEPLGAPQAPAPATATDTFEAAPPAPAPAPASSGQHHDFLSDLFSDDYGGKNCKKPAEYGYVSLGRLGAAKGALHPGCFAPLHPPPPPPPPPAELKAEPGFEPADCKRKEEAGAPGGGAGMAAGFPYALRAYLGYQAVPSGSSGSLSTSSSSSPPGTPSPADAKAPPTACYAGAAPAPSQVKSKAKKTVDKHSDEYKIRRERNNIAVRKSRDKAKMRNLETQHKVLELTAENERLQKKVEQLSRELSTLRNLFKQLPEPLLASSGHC
Outline: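 Following a 24 h incubation with test chemical, transfected HepG2 cells yielded RNA whose reporter transcripts were quantified by RT-PCR and fluorescent capillary electrophoresis, with DMSO serving as baseline for bidirectional fitting.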

[4] = ATG_CMV_CIS: Attagene CIS-FACTORIAL HepG2 Assay for human CMV (Internal Marker) (AID 2282928); conditions: HepG2 CMV promoter reporter, transcription factor profiling; actives raise or lower the signal;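 also: endpoint acts as a background internal control marker rather than a target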
Outline: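 Fluorescence intensity of RT-PCR-derived reporter fragments, resolved by capillary electrophoresis, gives the signal. HepG2 liver cells bearing transfected cis-element reporters were treated 24 h; activity in either direction was fit relative to DMSO-treated controls.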

[5] = ATG_DR4_LXR_CIS: Attagene CIS-FACTORIAL HepG2 Assay for human Liver X Receptor (LXR), DR4 submotif (AID 2282929); conditions: HepG2 Attagene DR4 cis-reporter, mRNA transcription; actives raise or lower the signal
Outline: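 HepG2, transient MRTU transfection, cis-element (DR4) promoter; 24 h compound exposure; total RNA → oligo(dT) RT → PCR → 6-FAM primer extension → HpaI cut → CE. Gain/loss vs DMSO, bidirectional fit.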

[6] = molecular target: Aryl hydrocarbon receptor (Homo sapiens) (UniProt P35869); assay: ATG_Ahr_CIS: Attagene CIS-FACTORIAL HepG2 Assay for human Aryl Hydrocarbon Receptor (Ahr) (AID 2282930); conditions: HepG2 AhR cis-factorial reporter transcription; actives raise or lower the signal
Chain of Aryl hydrocarbon receptor (Homo sapiens) (P35869 whole entry, looked up): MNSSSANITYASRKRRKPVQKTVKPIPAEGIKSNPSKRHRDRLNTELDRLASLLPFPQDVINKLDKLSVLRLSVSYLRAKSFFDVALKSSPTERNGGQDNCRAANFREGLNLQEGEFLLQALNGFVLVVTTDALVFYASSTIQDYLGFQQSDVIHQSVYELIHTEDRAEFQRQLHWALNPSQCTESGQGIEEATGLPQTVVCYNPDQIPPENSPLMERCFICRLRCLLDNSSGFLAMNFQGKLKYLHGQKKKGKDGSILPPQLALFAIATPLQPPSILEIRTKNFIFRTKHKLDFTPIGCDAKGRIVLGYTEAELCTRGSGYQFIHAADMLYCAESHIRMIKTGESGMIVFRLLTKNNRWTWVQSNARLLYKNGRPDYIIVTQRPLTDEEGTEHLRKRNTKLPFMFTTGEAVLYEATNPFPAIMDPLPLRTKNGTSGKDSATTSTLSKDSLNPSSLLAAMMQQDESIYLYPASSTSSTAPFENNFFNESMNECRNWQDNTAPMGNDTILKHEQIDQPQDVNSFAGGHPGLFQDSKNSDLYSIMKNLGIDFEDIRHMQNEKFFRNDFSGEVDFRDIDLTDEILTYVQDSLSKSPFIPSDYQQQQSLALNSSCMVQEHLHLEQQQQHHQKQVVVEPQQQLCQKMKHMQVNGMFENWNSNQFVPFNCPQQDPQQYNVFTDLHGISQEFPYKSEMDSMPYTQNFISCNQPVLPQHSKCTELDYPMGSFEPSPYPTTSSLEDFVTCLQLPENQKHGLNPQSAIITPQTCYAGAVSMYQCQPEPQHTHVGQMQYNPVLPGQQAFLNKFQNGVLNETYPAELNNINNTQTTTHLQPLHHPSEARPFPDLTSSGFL
Outline: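 Values derive from bidirectional fitting against DMSO negative control. Underlying signal: cis-element reporter mRNA in transiently transfected HepG2, harvested 24 h post-dose and measured by RT-PCR plus capillary electrophoresis.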

[7] = ATG_AP_1_CIS: Attagene CIS-FACTORIAL HepG2 Assay for human Activator Protein 1 (AP-1) (AID 2282931); conditions: HepG2 Attagene cis-factorial AP-1 reporter mRNA; actives raise or lower the signal
Outline: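 Transient MRTU transfection of HepG2 → 24 h chemical treatment → RNA isolation, RT-PCR, 6-FAM labelling, HpaI digest → capillary electrophoresis. Fit: bidirectional, DMSO negative control.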

[8] = ATG_AP_2_CIS: Attagene CIS-FACTORIAL HepG2 Assay for human Activator Protein 2 (AP-2) (AID 2282932); conditions: HepG2 AP-2 cis-reporter, Attagene transcription factor profiling; actives raise or lower the signal
Outline: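 Assay in transfected HepG2 with promoter-regulated reporters, 24 h incubation after dosing. Signal is reporter mRNA fluorescence (RT-PCR, capillary electrophoresis), analysed for both increases and decreases relative to DMSO controls.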

[9] = ATG_BRE_CIS: Attagene CIS-FACTORIAL HepG2 Assay for human Bone Morphogenetic Protein (BMP) Response Element (BRE) (AID 2282933); conditions: HepG2 BMP response element reporter, Attagene transcription factor profiling; actives raise or lower the signal
Outline: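 Fluorescence-labelled reporter cDNA fragments, separated by capillary electrophoresis, gave the signal for this component of a 52-readout multiplex. HepG2 cells were transfected, exposed to chemicals for 24 h, and compared with DMSO using bidirectional fitting.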

[10] = molecular target: Retinoic acid receptor alpha (Homo sapiens) (UniProt P10276); assay: ATG_DR5_RAR_CIS: Attagene CIS-FACTORIAL HepG2 Assay for human Retinoic Acid Receptor Alpha (RARE), DR5 submotif (AID 2282934); conditions: HepG2 Attagene cis-factorial RARE DR5 reporter, mRNA; actives raise or lower the signal;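 as to AC50: reporter responds to endogenous RAR alpha beta and gamma in HepG2 not RARA alone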
Chain of Retinoic acid receptor alpha (Homo sapiens) (P10276 whole entry, looked up): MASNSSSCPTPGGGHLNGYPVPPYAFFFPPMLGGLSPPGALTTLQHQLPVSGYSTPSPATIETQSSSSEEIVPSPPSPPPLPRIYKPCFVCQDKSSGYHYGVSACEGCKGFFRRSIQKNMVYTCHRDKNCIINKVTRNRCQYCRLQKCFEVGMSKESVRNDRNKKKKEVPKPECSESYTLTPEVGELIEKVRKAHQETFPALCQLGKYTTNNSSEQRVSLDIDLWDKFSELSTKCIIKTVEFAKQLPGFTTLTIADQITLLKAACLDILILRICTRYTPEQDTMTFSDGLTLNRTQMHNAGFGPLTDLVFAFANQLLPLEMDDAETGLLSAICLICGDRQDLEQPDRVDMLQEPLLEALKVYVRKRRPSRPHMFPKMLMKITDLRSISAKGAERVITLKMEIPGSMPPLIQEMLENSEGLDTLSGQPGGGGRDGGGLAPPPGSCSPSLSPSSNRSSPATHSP
Outline: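 Endpoint fitted in both directions relative to DMSO as negative control. It reflects DR5 cis-element reporter mRNA induction in transiently transfected HepG2 cells, measured 24 h after dosing through RT-PCR and fluorescent capillary electrophoresis.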

Measured: AC50

CCCCNc1ccccc1
inactive: all assays above

FC(F)(Br)C(F)(F)C(F)(F)C(F)(F)C(F)(F)C(F)(F)Br
active: [1] 42.7 µM
inactive: all other assays above

O=C(O)C(F)(F)C(F)(F)C(F)(F)C(F)(F)C(F)(F)C(F)(F)C(F)(F)C(F)(F)C(F)(F)C(F)F
active: [1] 18.8 µM | [7] 26.6 µM
inactive: all other assays above

C=CC(F)(F)C(F)(F)C(F)(F)C(F)(F)C(F)(F)C(F)(F)C(F)(F)C(F)(F)F
inactive: all assays above

CCCCOCCOCCOC(=O)CCCCC(=O)OCCOCCOCCCC
inactive: all assays above

CCCCCCS
inactive: all assays above

CS(C)(=O)=O
inactive: all assays above

OCCCC(F)(F)C(F)(F)C(F)(F)F
not listed: [8]
inactive: all other assays above

OCC(F)(F)C(F)(F)C(F)(F)F
inactive: all assays above

C=CC(=O)OCC(F)(F)C(F)(F)C(F)(F)C(F)(F)C(F)(F)C(F)(F)C(F)(F)F
active: [10] 12.1 µM
inactive: all other assays above

FC(F)(F)C(F)(F)C(F)(F)C(F)(F)CCI
inactive: [1] | [2] | [3] | [4] | [5] | [6] | [7] | [9] | [10]
active: [6] 43.5 µM

O=C(O)C(F)(OC(F)(F)C(F)(OC(F)(F)C(F)(OC(F)(F)C(F)(F)C(F)(F)F)C(F)(F)F)C(F)(F)F)C(F)(F)F (stereo unspecified)
inactive: all assays above

c1ccc(B(c2ccccc2)c2ccccc2)cc1
active: [1] 7.09 µM | [4] 71 µM | [5] 34.2 µM | [6] 32.8 µM
inactive: all other assays above

CC/C=C\CCOC(C)=O
not listed: [8]
inactive: all other assays above

Nc1ccc(Oc2cccc(Oc3ccc(N)cc3)c2)cc1
active: [2] 145 µM | [4] 45.1 µM | [5] 25.4 µM
not listed: [8]
inactive: all other assays above

O=C(O)C(F)(OC(F)(F)C(F)(OC(F)(F)C(F)(F)C(F)(F)F)C(F)(F)F)C(F)(F)F (stereo unspecified)
not listed: [3] | [8]
inactive: all other assays above

N=C(N)C(F)(F)C(F)(F)C(F)(F)C(F)(F)C(F)(F)C(F)(F)C(F)(F)F
active: [5] 211 µM | [7] 150 µM
not listed: [3]
inactive: all other assays above

O=C(O)C(F)(F)C(F)(F)C(F)(F)C(F)(F)F
not listed: [3] | [8]
inactive: all other assays above

COC(OC(C)=O)c1ccccc1 (stereo unspecified)
not listed: [3]
inactive: all other assays above

O=C(CC(=O)C(F)(F)C(F)(F)F)C(F)(F)F
inactive: [1] | [2] | [4] | [5] | [6] | [7] | [9] | [10]
active: [7] 150 µM

FC(F)(I)C(F)(F)C(F)(F)C(F)(F)I
active: [1] 0.312 µM
not listed: [3] | [8]
inactive: all other assays above

O=C(O)C(F)(F)C(F)(F)C(F)(F)C(F)(F)C(F)(F)C(F)(F)C(F)(F)C(F)(F)C(F)(F)C(F)(F)C(F)(F)C(F)(F)C(F)(F)F
active: [7] 42.8 µM
not listed: [3] | [8]
inactive: all other assays above
